# According to PubChem BioAssay (EPA / NIEHS):
# Records with an inconclusive call do not appear. Activity calls are given as the source filed them. The calls were made as follows: active = hit-call score of the fitted dose curve at least 0.9, where 1 is the maximum; inconclusive = response in the unintended direction; inactive = score below 0.9.
# Experiments:
# [1] = molecular target: D(1A) dopamine receptor (Homo sapiens) (UniProt P21728); assay: NVS_GPCR_hDRD1: NovaScreen (NVS) G Protein-Coupled Receptor Assay for human Dopamine Receptor D1 (DRD1) (AID 2283269)
# Sequence of D(1A) dopamine receptor (Homo sapiens) (P21728 whole entry, looked up): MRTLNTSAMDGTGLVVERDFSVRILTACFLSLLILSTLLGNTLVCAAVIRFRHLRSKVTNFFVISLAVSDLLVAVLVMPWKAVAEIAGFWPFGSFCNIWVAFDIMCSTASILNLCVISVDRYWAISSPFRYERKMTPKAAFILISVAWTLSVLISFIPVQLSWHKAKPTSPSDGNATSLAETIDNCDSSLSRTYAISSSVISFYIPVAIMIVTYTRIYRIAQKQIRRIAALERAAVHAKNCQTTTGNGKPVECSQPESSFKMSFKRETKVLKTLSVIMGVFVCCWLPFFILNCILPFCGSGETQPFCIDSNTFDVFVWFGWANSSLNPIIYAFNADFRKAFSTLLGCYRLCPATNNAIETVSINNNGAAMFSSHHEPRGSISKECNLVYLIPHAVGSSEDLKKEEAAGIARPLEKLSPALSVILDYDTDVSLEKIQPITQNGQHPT
# Outline: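 Cell-free competition with radioligand, filter-trapped and scintillation-counted 1 h post-dose, using HEK293-derived human D1 preparation. Duplicate single-point testing at 25 uM first, then concentration series for actives; DMSO served as baseline, loss-of-signal scored.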
# [2] = molecular target: human Adrenergic, Alpha 2c Receptor (Adra2C), ADRA2C (gene 152) (UniProt P18825); assay: NVS_GPCR_hAdra2C: NovaScreen (NVS) G Protein-Coupled Receptor Assay for human Adrenergic, Alpha 2c Receptor (Adra2C) (AID 2283259)
# Sequence of human Adrenergic, Alpha 2c Receptor (Adra2C), ADRA2C (gene 152) (P18825 whole entry, looked up): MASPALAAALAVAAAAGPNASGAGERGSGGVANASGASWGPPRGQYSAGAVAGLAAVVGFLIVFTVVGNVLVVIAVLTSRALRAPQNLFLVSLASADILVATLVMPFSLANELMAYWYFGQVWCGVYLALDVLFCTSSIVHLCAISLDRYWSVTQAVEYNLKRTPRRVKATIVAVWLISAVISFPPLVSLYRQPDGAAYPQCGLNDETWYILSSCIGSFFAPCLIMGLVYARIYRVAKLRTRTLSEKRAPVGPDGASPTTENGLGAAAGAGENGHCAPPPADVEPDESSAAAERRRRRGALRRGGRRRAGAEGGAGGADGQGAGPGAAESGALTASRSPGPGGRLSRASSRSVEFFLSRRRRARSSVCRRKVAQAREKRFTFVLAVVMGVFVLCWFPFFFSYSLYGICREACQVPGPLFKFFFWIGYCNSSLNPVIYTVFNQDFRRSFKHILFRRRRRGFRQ
# Outline: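 Radioligand binding on Sf9-expressed receptor membranes, 1 h after chemical dosing, filter-based scintillation read-out. Loss of binding fitted positively versus DMSO; primary duplicate screen at 25 uM, actives retested in concentration series.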
# [3] = tested on: guinea pig Muscarinic, Peripheral (Mperiperal) Receptor, Non-selective Binding, gene 100379235; assay: NVS_GPCR_gMPeripheral_NonSelective: NovaScreen (NVS) G Protein-Coupled Receptor Assay for guinea pig Muscarinic, Peripheral (Mperiperal) Receptor, Non-selective Binding (AID 2283250)
# Outline: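 Guinea pig bladder membranes, radioligand binding read 1 h after dosing by filter scintillation counting; loss of signal vs DMSO. Primary duplicate screen at 25 uM, then concentration-response up to 50 uM.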
# [4] = molecular target: guinea pig Opioid, Kappa 1 Receptor (OpiateK), OPRK1 (gene 100135587) (UniProt P41144); assay: NVS_GPCR_gOpiateK: NovaScreen (NVS) G Protein-Coupled Receptor Assay for guinea pig Opioid, Kappa 1 Receptor (OpiateK) (AID 2283252);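 also: radioligand displacement from kappa opioid receptor in guinea pig cerebellar membranes; active means reduced radioligand binding relative to DMSO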
# Sequence of guinea pig Opioid, Kappa 1 Receptor (OpiateK), OPRK1 (gene 100135587) (P41144 whole entry, looked up): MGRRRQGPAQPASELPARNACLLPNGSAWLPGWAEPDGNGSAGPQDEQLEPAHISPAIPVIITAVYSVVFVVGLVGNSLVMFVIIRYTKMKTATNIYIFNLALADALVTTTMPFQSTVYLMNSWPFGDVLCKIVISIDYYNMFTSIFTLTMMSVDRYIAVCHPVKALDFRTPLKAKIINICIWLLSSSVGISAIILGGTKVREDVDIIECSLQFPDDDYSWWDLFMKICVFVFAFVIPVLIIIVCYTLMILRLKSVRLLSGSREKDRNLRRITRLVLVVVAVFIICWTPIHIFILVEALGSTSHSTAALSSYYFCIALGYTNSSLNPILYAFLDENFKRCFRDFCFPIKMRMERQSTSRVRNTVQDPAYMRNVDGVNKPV
# Outline: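 Guinea pig cerebellar membranes were incubated with a radioligand for 2 h after compound addition; bound radioactivity was read by filter-based scintillation counting. Loss of specific binding relative to DMSO baseline defined activity; primary screen at 25 uM in duplicate.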
# [5] = molecular target: human Dopamine Receptor D4.4 (DRD4.4), DRD4 (gene 1815) (UniProt P21917); assay: NVS_GPCR_hDRD4.4: NovaScreen (NVS) G Protein-Coupled Receptor Assay for human Dopamine Receptor D4.4 (DRD4.4) (AID 2283264)
# Sequence of human Dopamine Receptor D4.4 (DRD4.4), DRD4 (gene 1815) (P21917 whole entry, looked up): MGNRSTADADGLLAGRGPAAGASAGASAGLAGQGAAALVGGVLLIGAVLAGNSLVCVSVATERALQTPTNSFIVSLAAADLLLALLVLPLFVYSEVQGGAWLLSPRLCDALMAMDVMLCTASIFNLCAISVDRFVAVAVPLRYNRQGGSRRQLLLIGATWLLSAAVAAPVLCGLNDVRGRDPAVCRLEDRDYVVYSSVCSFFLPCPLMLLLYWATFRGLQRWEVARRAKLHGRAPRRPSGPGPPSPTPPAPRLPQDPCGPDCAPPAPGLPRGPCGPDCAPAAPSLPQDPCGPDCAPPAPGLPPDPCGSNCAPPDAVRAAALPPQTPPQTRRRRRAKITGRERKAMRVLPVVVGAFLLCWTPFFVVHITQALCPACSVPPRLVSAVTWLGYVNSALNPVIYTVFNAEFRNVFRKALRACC
# Outline: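 Radioligand displacement on human DRD4.4 from CHO-derived membranes, 1 hour incubation, bound counts read by filtration and scintillation. Primary screen in duplicate at 25 uM; actives followed up in concentration series.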
# [6] = molecular target: human Serotonin, 5-Hydroxytryptamine Receptor 5A (5HT5A), HTR5A (gene 3361) (UniProt P47898); assay: NVS_GPCR_h5HT5A: NovaScreen (NVS) G Protein-Coupled Receptor Assay for human Serotonin, 5-Hydroxytryptamine Receptor 5A (5HT5A) (AID 2283251)
# Outline: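 Cell-free radioligand displacement binding on HEK293-derived membrane protein, 1 h incubation, filter-based scintillation counting. Primary screen in duplicate at 25 uM, actives followed in concentration series; loss of signal fitted versus DMSO.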
# [7] = molecular target: human Serotonin, 5-Hydroxytryptamine Receptor 6 (5HT6), HTR6 (gene 3362) (UniProt P50406); assay: NVS_GPCR_h5HT6: NovaScreen (NVS) G Protein-Coupled Receptor Assay for human Serotonin, 5-Hydroxytryptamine Receptor 6 (5HT6) (AID 2283253)
# Sequence of human Serotonin, 5-Hydroxytryptamine Receptor 6 (5HT6), HTR6 (gene 3362) (P50406 whole entry, looked up): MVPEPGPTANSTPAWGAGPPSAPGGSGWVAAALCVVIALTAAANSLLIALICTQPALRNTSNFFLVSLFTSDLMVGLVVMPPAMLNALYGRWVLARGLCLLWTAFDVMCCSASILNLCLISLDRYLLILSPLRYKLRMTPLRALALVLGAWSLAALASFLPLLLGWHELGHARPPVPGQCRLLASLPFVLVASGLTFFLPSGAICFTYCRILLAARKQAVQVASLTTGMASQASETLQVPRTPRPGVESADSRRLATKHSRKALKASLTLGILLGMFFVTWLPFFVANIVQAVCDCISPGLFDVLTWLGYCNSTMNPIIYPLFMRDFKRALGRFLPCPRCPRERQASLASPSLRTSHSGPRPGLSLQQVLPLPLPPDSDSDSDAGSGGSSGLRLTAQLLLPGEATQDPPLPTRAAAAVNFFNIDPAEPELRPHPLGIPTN
# Outline: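 Radioligand binding to 5HT6 in HEK293-derived membranes, cell-free, 1 h after dosing; bound ligand measured by filter-based scintillation counting. Primary screen in duplicate at 25 uM; actives retested in concentration series.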
# [8] = molecular target: human Serotonin, 5-Hydroxytryptamine Receptor 7 (5HT7), HTR7 (gene 3363) (UniProt P34969); assay: NVS_GPCR_h5HT7: NovaScreen (NVS) G Protein-Coupled Receptor Assay for human Serotonin, 5-Hydroxytryptamine Receptor 7 (5HT7) (AID 2283255);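 also: hits reduce specific radioligand binding relative to DMSO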
# Sequence of human Serotonin, 5-Hydroxytryptamine Receptor 7 (5HT7), HTR7 (gene 3363) (P34969 whole entry, looked up): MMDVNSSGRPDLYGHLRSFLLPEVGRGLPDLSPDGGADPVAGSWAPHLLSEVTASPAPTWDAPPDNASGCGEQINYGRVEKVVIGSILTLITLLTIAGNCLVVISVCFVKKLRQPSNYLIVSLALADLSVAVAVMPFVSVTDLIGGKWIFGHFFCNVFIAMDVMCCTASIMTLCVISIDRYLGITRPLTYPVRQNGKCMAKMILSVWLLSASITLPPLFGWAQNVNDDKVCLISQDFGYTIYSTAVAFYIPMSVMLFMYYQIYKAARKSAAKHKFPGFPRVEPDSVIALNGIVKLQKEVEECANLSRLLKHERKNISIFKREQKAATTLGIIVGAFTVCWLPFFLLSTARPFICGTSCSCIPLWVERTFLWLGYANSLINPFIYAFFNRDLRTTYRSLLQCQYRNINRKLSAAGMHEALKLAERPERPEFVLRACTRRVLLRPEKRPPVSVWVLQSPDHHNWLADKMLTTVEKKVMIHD
# Outline: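 Radioligand displacement on membranes from CHO cells expressing human 5HT7, 1 h incubation, filter-based scintillation counting. Primary screen used a single 25 uM concentration in duplicate; actives were followed up in concentration series.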
# [9] = molecular target: human Adrenergic, Alpha 2A Receptor (Adra2A), ADRA2A (gene 150) (UniProt P08913); assay: NVS_GPCR_hAdra2A: NovaScreen (NVS) G Protein-Coupled Receptor Assay for human Adrenergic, Alpha 2A Receptor (Adra2A) (AID 2283257)
# Sequence of human Adrenergic, Alpha 2A Receptor (Adra2A), ADRA2A (gene 150) (P08913 whole entry, looked up): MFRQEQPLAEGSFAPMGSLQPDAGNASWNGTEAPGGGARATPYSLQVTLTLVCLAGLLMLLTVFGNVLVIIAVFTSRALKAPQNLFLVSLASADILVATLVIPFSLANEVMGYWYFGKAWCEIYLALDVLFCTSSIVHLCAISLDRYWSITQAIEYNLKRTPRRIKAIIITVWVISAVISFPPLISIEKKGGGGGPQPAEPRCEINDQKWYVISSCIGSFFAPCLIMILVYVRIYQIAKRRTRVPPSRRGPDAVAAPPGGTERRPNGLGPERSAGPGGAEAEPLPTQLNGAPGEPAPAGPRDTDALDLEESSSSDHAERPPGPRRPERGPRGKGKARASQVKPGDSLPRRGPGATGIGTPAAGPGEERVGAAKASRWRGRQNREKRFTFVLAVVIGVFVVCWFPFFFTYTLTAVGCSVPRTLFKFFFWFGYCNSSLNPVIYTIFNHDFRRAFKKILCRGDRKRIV
# Outline: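 Radioligand filter-binding was run on HT29-derived membranes, cell-free, read by scintillation counting 1 h after dosing. Primary screening was in duplicate at 25 uM, with concentration series in follow-up. Loss of signal versus DMSO indicates displacement.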
# [10] = molecular target: human Adrenergic, Beta 1 Receptor (Adrb1), ADRB1 (gene 153) (UniProt P08588); assay: NVS_GPCR_hAdrb1: NovaScreen (NVS) G Protein-Coupled Receptor Assay for human Adrenergic, Beta 1 Receptor (Adrb1) (AID 2283258)
# Sequence of human Adrenergic, Beta 1 Receptor (Adrb1), ADRB1 (gene 153) (P08588 whole entry, looked up): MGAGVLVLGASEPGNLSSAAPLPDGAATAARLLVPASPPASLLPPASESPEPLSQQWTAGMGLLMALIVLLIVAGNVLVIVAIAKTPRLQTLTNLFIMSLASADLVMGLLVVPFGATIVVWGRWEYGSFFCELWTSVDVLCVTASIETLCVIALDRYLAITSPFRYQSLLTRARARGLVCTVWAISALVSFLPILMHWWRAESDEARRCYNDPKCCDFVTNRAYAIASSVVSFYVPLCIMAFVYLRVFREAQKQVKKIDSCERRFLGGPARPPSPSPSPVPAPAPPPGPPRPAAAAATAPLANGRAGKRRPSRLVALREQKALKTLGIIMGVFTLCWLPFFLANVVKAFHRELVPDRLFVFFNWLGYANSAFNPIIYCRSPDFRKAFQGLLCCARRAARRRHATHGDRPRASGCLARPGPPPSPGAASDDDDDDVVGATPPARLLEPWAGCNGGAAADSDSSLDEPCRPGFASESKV
# Outline: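 Cell-free radioligand displacement on receptor from human neuroepithelioma cells; 2 h after dosing, filter-based scintillation counting. Primary screen in duplicate at 25 uM, actives retested in concentration series; loss of signal vs DMSO baseline.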
# [11] = molecular target: Beta-2 adrenergic receptor (Homo sapiens) (UniProt P07550); assay: NVS_GPCR_hAdrb2: NovaScreen (NVS) G Protein-Coupled Receptor Assay for human Adrenergic, Beta 2 Receptor (Adrb2) (AID 2283261)
# Sequence of Beta-2 adrenergic receptor (Homo sapiens) (P07550 whole entry, looked up): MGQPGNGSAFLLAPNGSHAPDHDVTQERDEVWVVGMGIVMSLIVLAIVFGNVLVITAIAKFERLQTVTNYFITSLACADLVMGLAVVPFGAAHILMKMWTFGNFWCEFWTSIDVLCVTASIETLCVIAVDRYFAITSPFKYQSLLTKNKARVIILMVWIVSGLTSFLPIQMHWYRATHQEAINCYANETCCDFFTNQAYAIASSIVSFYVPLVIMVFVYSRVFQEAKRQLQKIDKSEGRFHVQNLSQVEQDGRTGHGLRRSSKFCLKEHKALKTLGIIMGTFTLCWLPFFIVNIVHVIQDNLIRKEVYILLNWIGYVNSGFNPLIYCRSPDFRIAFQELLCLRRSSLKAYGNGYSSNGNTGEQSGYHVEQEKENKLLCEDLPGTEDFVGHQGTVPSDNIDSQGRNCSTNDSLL
# Outline: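 Filter-based radioligand binding using receptor prepared from CHO cells, 1 h incubation, scintillation counting. Primary screen in duplicate at 25 uM, actives retested in concentration series; loss of binding relative to DMSO.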
# [12] = molecular target: human Dopamine Receptor D2 (DRD2), DRD2 (gene 1813) (UniProt P14416); assay: NVS_GPCR_hDRD2s: NovaScreen (NVS) G Protein-Coupled Receptor Assay for human Dopamine Receptor D2 (DRD2) (AID 2283266)
# Sequence of human Dopamine Receptor D2 (DRD2), DRD2 (gene 1813) (P14416 whole entry, looked up): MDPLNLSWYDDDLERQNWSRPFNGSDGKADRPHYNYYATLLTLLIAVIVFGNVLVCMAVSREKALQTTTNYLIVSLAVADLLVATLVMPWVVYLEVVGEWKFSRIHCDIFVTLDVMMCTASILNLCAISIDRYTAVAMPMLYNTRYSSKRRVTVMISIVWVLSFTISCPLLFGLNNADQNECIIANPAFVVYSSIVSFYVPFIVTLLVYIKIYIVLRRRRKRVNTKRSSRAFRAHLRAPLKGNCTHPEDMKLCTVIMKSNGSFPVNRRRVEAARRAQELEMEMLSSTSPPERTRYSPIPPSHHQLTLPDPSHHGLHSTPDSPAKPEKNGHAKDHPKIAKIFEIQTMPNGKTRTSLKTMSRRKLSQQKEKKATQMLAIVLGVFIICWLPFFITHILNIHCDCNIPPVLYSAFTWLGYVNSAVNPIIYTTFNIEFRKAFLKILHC
# Outline: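 Radioligand displacement used human DRD2 membranes extracted from CHO cells and was read by filter-based scintillation counting after 1.5 hours. Primary screening was in duplicate at 25 uM. Loss of signal versus DMSO was fitted, with concentration series in follow-up.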
# [13] = molecular target: human Histamine 1 Receptor (H1), HRH1 (gene 3269) (UniProt P35367); assay: NVS_GPCR_hH1: NovaScreen (NVS) G Protein-Coupled Receptor Assay for human Histamine 1 Receptor (H1) (AID 2283268)
# Outline: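 Cell-free radioligand displacement at human H1 receptor, 1 h, filter scintillation counting; primary screen 25 uM in duplicate, hits in concentration series; loss of binding fitted vs DMSO.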
# [14] = molecular target: human Adenosine A1 Receptor (AdoRA1), ADORA1 (gene 134) (UniProt P30542); assay: NVS_GPCR_hAdoRA1: NovaScreen (NVS) G Protein-Coupled Receptor Assay for human Adenosine A1 Receptor (AdoRA1) (AID 2283254)
# Sequence of human Adenosine A1 Receptor (AdoRA1), ADORA1 (gene 134) (P30542 whole entry, looked up): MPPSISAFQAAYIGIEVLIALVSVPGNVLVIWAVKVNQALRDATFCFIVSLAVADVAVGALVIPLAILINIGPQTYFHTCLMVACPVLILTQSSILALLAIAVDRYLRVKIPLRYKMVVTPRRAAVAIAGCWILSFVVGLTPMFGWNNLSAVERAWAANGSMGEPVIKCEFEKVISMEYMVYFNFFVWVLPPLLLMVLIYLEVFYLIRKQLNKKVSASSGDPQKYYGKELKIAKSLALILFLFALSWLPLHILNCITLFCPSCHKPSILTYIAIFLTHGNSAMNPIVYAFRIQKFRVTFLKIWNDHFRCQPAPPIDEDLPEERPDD
# Outline: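 Radioligand competition binding on human cortical membranes, 1 h after compound addition; bound radioactivity read by filtration and scintillation counting. Loss of signal versus DMSO baseline scored as displacement; primary screen duplicate at 25 uM, actives retested in concentration series.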
# [15] = molecular target: human Adenosine A2a Receptor (AdoRA2a), ADORA2A (gene 135) (UniProt P29274); assay: NVS_GPCR_hAdoRA2a: NovaScreen (NVS) G Protein-Coupled Receptor Assay for human Adenosine A2a Receptor (AdoRA2a) (AID 2283256)
# Outline: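 Radioligand displacement on HEK293-derived membrane protein, cell-free; filter-based scintillation counting 1.5 hours after dosing, loss of signal vs DMSO. Single-point duplicate screen at 25 uM, actives retested in concentration series.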
# [16] = molecular target: human Adrenergic, Beta 3 Receptor (Adrb3), ADRB3 (gene 155) (UniProt P13945); assay: NVS_GPCR_hAdrb3: NovaScreen (NVS) G Protein-Coupled Receptor Assay for human Adrenergic, Beta 3 Receptor (Adrb3) (AID 2283262)
# Outline: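 Membranes from SK-N-MC cells pretreated with isoproterenol and 8-bromo-cAMP were used in a radioligand competitive displacement binding assay. Binding was read by filter-based scintillation counting 1 hour after dosing. Primary screening was in duplicate at 25 uM, with concentration series in follow-up.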
# [17] = molecular target: Muscarinic acetylcholine receptor M1 (Homo sapiens) (UniProt P11229); assay: NVS_GPCR_hM1: NovaScreen (NVS) G Protein-Coupled Receptor Assay for human Muscarinic, M1 Receptor (AID 2283270)
# Outline: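 Cell-free radioligand displacement using membrane protein extracted from CHO cells, read by filter-based scintillation counting 1 h after dosing. Loss of bound signal fitted versus DMSO; primary screen single concentration 25 uM in duplicate, actives followed by concentration series.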
smiles,measurement,setting,value
CC1=C(/C=C/C(C)=C/C=C/C(C)=C/CO)C(C)(C)CCC1,outcome,[1],inactive
CC1(C)CC(N=C=O)CC(C)(CN=C=O)C1 (stereo not drawn),outcome,[2],inactive
same,outcome,[1],inactive
COc1ccc(S(=O)(=O)N2C(=O)[C@@](c3ccccc3OC)(N3C[C@H](O)C[C@H]3C(=O)N(C)C)c3cc(Cl)ccc32)c(OC)c1,AC50,[3],13.8 µM (active)
same,outcome,[1],inactive
CCc1c(C(=O)NN2CCCCC2)nn(-c2ccc(Cl)cc2Cl)c1-c1ccc(Br)cc1,AC50,[4],9.97 µM (active)
same,outcome,[5],inactive
NC(=O)Cn1c(=O)cc(CCN2CCN(c3nccc4sccc34)CC2)c2ccc(F)cc21,outcome,[3],inactive
same,AC50,[6],834 nM (active)
same,AC50,[7],214 nM (active)
same,AC50,[8],0.0155 µM (active)
same,AC50,[9],2.03 µM (active)
same,AC50,[10],1.38 µM (active)
same,AC50,[2],0.666 µM (active)
same,AC50,[11],8.69 µM (active)
same,AC50,[5],0.023 µM (active)
same,AC50,[12],0.926 µM (active)
same,AC50,[13],199 nM (active)
same,AC50,[1],0.00708 µM (active)
CNC(=O)[C@H]1O[C@@H](n2cnc3c(NCc4cc(Cl)ccc4OCc4cc(C)no4)ncnc32)[C@H](O)[C@@H]1N,outcome,[2],inactive
CCOC(=O)CCC(=O)OCC,outcome,[3],inactive
same,outcome,[14],inactive
same,outcome,[8],inactive
same,outcome,[15],inactive
same,outcome,[2],inactive
same,outcome,[11],inactive
same,outcome,[5],inactive
same,outcome,[12],inactive
same,outcome,[13],inactive
COCCOC[C@H](CC1(C(=O)NC2CCC(C(=O)O)CC2)CCCC1)C(=O)Oc1ccc2c(c1)CCC2 (stereo partly drawn),outcome,[4],inactive
COc1cc(S(=O)(=O)O)c(C)cc1N=Nc1c(O)ccc2cc(S(=O)(=O)O)ccc12,outcome,[4],inactive
same,AC50,[8],14.8 µM (active)
same,AC50,[2],13.9 µM (active)
same,AC50,[5],38.7 µM (active)
same,AC50,[12],11.4 µM (active)
same,AC50,[1],35.3 µM (active)
Nc1ccc(S(=O)(=O)c2ccc(N)cc2)cc1,AC50,[7],1200 nM (active)
same,outcome,[10],inactive
COc1ccc2c(c1)c(CC(=O)O)c(C)n2C(=O)c1ccc(Cl)cc1,outcome,[3],inactive
Nc1ccc2c(c1)C(=O)c1ccccc1C2=O,AC50,[14],6.52 µM (active)
O=C(N[C@@H](Cc1ccccc1)[C@@H](O)C(=O)N1C[C@@H](O)[C@@H](O)C1)c1cc2cc(Cl)ccc2[nH]1,AC50,[14],16 µM (active)
same,outcome,[1],inactive
CNCc1cc(F)ccc1Oc1ccc(Cl)c(Cl)c1,AC50,[3],25 µM (active)
same,AC50,[4],12.7 µM (active)
Oc1ccc2c(c1)OC[C@@H](N1CCC(O)(c3ccc(F)cc3)CC1)[C@H]2O,outcome,[7],inactive
same,outcome,[14],inactive
same,outcome,[9],inactive
same,outcome,[2],inactive
same,outcome,[11],inactive
same,outcome,[16],inactive
same,outcome,[12],inactive
same,outcome,[1],inactive
same,outcome,[17],inactive
